According to the supplement of paper PMC10849652:
Of roughly 7,900 targets only a part is listed; those with a hit were picked by preference. About 0.6% of all pairs of compound and target were hits. A number with no mark means an inactive call.

Assays:
Test in all cases: log2 fold change, soluble protein after heating vs DMSO (PISA); higher = thermal stabilisation; K562 cells, 10 uM, 30 min; active = over 0.2 and 3.5 SD of the protein, either way, in both replicates (recomputed)
saracatinib = compound: CN1CCN(CCOc2cc(OC3CCOCC3)c3c(Nc4c(Cl)ccc5c4OCO5)ncnc3c2)CC1 [saracatinib]
How it was run: (§1)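 For each measurement, 10 μM compound was applied for 30 min to K562 cells at 2×10^6 cells/mL. Aliquots were heated for 3 min across 48°C-58°C, pooled, and extracted in PBS with 0.5% NP-40 at 4°C; the supernatant after 21,000xg for 90 min was soluble protein. This was quantified by TMTpro 16plex LC-MS/MS with channel sums equalised, and thermal stability was reported relative to control samples from duplicates, on a log2 fold-change scale.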

sotrastaurin = compound: CN1CCN(c2nc(C3=C(c4c[nH]c5ccccc45)C(=O)NC3=O)c3ccccc3n2)CC1 [sotrastaurin]
How it was run: as §1

alvocidib = compound: CN1CC[C@H](c2c(O)cc(O)c3c(=O)cc(-c4ccccc4Cl)oc23)[C@H](O)C1 [alvocidib]
How it was run: as §1

Tubastatin A = compound: CN1CCc2c(c3ccccc3n2Cc2ccc(C(=O)NO)cc2)C1 [Tubastatin A]
How it was run: as §1

[1] = compound: CNC(=O)C1=CC=CC=C1NC2=NC(=NC=C2Cl)NC3=C(C=C(C=C3)N4CCOCC4)OC
How it was run: as §1

defactinib = compound: CNC(=O)c1ccc(Nc2ncc(C(F)(F)F)c(NCc3nccnc3N(C)S(C)(=O)=O)n2)cc1 [defactinib]
How it was run: as §1

rucaparib = compound: CNCc1ccc(-c2[nH]c3cc(F)cc4c3c2CCNC4=O)cc1 [rucaparib]
How it was run: as §1

[2] = compound: CNc1nc(-c2ccc3c(N)n[nH]c3c2)cc(N2C[C@@H](C(=O)NC3CCCCC3)CC[C@H]2C)n1
How it was run: as §1

encorafenib = compound: COC(=O)N[C@@H](C)CNc1nccc(-c2cn(C(C)C)nc2-c2cc(Cl)cc(NS(C)(=O)=O)c2F)n1 [encorafenib]
How it was run: as §1

[3] = compound: COC(=O)[C@H](CCSC)NC(=O)C1=C(C=C(C=C1)NC[C@H](CS)N)C2=CC=CC=C2
How it was run: as §1

[4] = compound: COC1=CC=C(C=C1)CN2C=CC3=C2C=C(C=C3)C(=O)NO
How it was run: as §1

filanesib = compound: CON(C)C(=O)N1N=C(c2cc(F)ccc2F)S[C@@]1(CCCN)c1ccccc1 [filanesib]
How it was run: as §1

zotarolimus = compound: CO[C@H]1C[C@@H]2CC[C@@H](C)[C@@](O)(O2)C(=O)C(=O)N2CCCC[C@H]2C(=O)O[C@H]([C@H](C)C[C@@H]2CC[C@H](n3cnnn3)[C@H](OC)C2)CC(=O)[C@H](C)/C=C(\C)[C@@H](O)[C@@H](OC)C(=O)[C@H](C)C[C@H](C)/C=C/C=C/C=C/1C [zotarolimus]
How it was run: as §1

idasanutlin = compound: COc1cc(C(=O)O)ccc1NC(=O)[C@@H]1N[C@@H](CC(C)(C)C)[C@](C#N)(c2ccc(Cl)cc2F)[C@H]1c1cccc(Cl)c1F [idasanutlin]
How it was run: as §1

alisertib = compound: COc1cc(Nc2ncc3c(n2)-c2ccc(Cl)cc2C(c2c(F)cccc2OC)=NC3)ccc1C(=O)O [alisertib]
How it was run: as §1

[5] = compound: COc1cc2nc(-c3cc(F)ccc3O)nc(N[C@@H]3CNC[C@H]3C(C)(C)O)c2cc1OC
How it was run: as §1

gefitinib = compound: COc1cc2ncnc(Nc3ccc(F)c(Cl)c3)c2cc1OCCCN1CCOCC1 [gefitinib]
How it was run: as §1

[6] = compound: COc1cccc2cc(-c3nc([C@H]4CC[C@H](C(=O)O)CC4)n4ncnc(N)c34)[nH]c12
How it was run: as §1

lapatinib = compound: CS(=O)(=O)CCNCc1ccc(-c2ccc3ncnc(Nc4ccc(OCc5cccc(F)c5)c(Cl)c4)c3c2)o1 [lapatinib]
How it was run: as §1

pictilisib = compound: CS(=O)(=O)N1CCN(Cc2cc3nc(-c4cccc5[nH]ncc45)nc(N4CCOCC4)c3s2)CC1 [pictilisib]
How it was run: as §1

Chain of UniProt P63165 (P63165 whole entry, looked up): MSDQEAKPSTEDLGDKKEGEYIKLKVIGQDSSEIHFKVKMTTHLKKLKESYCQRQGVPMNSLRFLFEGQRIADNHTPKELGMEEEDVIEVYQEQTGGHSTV
Chain of UniProt Q02447 (Q02447 whole entry, looked up): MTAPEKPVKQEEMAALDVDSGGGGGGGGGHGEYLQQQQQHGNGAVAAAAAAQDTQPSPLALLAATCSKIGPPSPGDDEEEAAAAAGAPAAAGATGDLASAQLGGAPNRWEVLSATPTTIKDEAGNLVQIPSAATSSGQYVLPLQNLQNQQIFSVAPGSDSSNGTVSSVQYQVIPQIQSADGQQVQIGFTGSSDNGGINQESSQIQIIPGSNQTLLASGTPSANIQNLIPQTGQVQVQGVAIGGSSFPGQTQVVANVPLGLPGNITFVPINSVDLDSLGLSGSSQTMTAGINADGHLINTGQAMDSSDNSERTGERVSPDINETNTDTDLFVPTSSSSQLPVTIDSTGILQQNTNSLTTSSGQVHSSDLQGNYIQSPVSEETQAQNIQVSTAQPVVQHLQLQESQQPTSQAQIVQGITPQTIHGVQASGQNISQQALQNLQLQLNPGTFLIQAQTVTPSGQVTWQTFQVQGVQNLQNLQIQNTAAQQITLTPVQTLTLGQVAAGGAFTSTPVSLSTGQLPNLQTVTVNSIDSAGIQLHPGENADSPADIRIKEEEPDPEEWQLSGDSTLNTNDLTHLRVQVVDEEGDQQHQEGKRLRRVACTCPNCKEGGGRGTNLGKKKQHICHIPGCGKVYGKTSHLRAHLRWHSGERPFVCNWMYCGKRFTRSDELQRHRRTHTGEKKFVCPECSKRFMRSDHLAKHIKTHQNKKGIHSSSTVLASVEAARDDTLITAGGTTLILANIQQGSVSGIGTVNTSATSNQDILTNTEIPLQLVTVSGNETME
Chain of UniProt Q8IWZ8 (Q8IWZ8 whole entry, looked up): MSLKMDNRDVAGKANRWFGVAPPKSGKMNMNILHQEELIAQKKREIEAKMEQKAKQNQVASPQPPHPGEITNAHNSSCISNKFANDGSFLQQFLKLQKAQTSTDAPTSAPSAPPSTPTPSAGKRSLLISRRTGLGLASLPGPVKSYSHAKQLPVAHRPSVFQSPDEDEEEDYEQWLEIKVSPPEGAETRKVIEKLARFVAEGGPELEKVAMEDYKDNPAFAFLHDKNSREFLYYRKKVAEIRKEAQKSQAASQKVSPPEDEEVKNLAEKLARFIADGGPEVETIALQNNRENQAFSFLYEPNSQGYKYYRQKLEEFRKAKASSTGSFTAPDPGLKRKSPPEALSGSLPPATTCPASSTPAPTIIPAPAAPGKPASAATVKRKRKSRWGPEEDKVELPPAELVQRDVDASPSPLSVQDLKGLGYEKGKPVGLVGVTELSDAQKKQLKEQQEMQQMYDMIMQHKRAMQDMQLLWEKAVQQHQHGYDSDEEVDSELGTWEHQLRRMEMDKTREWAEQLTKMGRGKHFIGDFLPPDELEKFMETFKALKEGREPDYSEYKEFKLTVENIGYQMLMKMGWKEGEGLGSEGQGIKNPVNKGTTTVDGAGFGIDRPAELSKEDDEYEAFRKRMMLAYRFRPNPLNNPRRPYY
Chain of UniProt Q66K14 (Q66K14 whole entry, looked up): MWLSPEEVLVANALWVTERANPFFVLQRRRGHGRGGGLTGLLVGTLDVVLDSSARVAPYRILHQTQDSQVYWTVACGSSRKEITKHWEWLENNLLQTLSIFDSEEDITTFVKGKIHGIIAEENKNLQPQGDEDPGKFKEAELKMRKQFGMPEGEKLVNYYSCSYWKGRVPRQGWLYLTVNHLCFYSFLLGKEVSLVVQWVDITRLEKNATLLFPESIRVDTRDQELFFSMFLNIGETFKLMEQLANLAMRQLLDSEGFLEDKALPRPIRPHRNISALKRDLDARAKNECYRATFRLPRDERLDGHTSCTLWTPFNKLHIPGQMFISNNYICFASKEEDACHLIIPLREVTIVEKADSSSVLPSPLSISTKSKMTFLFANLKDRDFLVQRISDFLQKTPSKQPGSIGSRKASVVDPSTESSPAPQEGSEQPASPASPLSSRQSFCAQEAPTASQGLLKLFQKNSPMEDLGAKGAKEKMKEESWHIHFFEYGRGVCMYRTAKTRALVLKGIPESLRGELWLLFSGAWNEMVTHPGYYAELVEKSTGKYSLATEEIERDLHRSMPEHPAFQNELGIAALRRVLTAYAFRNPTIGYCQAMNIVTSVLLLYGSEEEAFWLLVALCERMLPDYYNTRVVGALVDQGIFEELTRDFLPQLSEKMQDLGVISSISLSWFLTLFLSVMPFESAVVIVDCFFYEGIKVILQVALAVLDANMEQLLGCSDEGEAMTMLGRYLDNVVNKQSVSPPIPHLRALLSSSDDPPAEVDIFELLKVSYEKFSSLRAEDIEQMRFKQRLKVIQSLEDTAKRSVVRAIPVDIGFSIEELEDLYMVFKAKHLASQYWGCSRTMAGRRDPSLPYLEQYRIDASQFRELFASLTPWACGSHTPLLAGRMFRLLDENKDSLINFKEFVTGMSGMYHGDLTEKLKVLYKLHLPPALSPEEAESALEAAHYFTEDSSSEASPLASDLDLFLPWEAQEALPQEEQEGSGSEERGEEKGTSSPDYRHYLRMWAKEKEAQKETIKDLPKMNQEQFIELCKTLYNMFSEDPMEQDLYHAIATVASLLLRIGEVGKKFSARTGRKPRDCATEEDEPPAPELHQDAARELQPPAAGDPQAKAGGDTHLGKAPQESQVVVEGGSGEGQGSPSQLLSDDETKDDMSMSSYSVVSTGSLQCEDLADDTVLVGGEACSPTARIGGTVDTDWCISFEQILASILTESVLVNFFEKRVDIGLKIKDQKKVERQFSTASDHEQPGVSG
Chain of UniProt Q86VP1 (Q86VP1 whole entry, looked up): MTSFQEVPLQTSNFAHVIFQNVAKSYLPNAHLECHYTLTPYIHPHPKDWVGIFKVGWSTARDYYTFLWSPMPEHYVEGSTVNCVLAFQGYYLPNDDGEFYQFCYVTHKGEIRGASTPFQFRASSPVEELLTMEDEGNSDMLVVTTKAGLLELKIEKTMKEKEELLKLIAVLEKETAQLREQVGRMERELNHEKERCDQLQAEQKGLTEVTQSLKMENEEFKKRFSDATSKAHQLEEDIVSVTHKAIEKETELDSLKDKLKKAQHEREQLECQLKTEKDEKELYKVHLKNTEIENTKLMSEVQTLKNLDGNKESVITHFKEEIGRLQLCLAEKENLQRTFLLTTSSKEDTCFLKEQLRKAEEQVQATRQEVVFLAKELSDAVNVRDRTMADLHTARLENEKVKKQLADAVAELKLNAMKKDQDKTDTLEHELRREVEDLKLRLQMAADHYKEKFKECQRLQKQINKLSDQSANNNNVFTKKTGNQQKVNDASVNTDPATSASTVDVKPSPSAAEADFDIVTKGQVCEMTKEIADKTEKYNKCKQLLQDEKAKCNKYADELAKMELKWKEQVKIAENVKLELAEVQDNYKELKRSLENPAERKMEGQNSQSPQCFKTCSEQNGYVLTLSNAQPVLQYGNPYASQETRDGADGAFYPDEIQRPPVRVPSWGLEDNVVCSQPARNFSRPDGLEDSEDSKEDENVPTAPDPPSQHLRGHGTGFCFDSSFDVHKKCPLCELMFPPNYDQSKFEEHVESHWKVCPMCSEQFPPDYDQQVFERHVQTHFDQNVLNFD
Chain of UniProt Q9UH99 (Q9UH99 whole entry, looked up): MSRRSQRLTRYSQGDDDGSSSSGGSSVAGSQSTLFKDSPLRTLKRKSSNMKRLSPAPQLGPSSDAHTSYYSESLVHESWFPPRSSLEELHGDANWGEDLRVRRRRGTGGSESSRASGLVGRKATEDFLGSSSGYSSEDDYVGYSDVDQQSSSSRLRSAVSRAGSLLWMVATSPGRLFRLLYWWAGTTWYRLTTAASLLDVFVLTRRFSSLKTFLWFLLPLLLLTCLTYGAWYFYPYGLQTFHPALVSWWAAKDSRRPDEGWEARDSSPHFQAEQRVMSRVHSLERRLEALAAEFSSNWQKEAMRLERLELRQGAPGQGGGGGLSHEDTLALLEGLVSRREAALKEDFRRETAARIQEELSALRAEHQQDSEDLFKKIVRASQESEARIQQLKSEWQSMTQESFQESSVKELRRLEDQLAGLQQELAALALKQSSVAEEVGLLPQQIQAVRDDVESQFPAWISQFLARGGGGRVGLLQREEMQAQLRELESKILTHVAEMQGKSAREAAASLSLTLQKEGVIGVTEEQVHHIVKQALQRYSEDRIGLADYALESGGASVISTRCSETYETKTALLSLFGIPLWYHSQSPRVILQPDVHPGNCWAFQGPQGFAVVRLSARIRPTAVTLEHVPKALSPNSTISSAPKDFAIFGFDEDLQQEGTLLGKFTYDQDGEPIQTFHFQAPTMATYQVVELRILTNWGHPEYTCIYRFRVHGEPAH
Chain of UniProt Q96CW6 (Q96CW6 whole entry, looked up): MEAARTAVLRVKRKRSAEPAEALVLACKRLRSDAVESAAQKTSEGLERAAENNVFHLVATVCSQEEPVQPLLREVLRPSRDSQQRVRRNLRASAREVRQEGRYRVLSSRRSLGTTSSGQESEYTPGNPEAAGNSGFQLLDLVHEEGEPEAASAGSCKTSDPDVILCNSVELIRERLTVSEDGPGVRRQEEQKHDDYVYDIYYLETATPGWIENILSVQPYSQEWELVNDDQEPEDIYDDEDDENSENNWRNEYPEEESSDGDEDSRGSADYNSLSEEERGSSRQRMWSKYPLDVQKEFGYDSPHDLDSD
Chain of UniProt Q15526 (Q15526 whole entry, looked up): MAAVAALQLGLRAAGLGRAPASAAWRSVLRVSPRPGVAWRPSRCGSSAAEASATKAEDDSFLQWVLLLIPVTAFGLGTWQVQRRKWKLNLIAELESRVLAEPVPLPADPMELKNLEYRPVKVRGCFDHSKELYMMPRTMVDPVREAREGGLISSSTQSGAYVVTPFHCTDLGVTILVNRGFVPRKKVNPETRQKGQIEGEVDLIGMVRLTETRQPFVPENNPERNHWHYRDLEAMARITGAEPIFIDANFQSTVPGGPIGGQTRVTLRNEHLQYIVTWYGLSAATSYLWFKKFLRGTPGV

Row | Target | log2 fold change (saracatinib) | log2 fold change (sotrastaurin) | log2 fold change (alvocidib) | log2 fold change (Tubastatin A) | log2 fold change [1] | log2 fold change (defactinib) | log2 fold change (rucaparib) | log2 fold change [2] | log2 fold change (encorafenib) | log2 fold change [3] | log2 fold change [4] | log2 fold change (filanesib) | log2 fold change (zotarolimus) | log2 fold change (idasanutlin) | log2 fold change (alisertib) | log2 fold change [5] | log2 fold change (gefitinib) | log2 fold change [6] | log2 fold change (lapatinib) | log2 fold change (pictilisib)
1 | TFRC (UniProt P02786) | 0.008 | 0.005 | 0.01 | -0.028 | 0.029 | -0.03 | -0.003 | -0.056 | 0.019 | -0.004 | 0.009 | -0.013 | -0.041 | -0.027 | -0.05 | 0.017 | 0.004 | 0.063 | -0.03 | 0.048
2 | SOAT1 (UniProt P35610) | 0.026 | -0.06 | -0.02 | -0.057 | 0.186 | -0.053 | -0.064 | 0.014 | 0.122 | 0.111 | 0 | -0.1 | 0.363 (active) | -0.184 | -0.02 | -0.118 | 0.137 | 0.045 | 0.068 | 0.067
3 | TFR2 (UniProt Q9UP52) | 0.007 | -0.031 | 0.029 | -0.053 | 0.006 | 0.029 | 0.029 | -0.129 | -0.015 | 0.009 | -0.066 | 0.011 | -0.06 | 0.035 | -0.04 | 0.011 | -0.035 | 0.041 | -0.011 | 0.05
4 | TBC1D9B (UniProt Q66K14) | -0.023 | 0.077 | -0.059 | 0.063 | -0.07 | -0.064 | 0.009 | -0.01 | 0.065 | 0.027 | -0.037 | 0.151 | 0.042 | -0.003 | 0.03 | -0.026 | -0.072 | 0.03 | -0.031 | 0.068
5 | SPG11 (UniProt Q96JI7) | -0.281 | 0.055 | 0.28 | 0.012 | -0.156 | 0.151 | 0.046 | 0.119 | -0.094 | 0.069 | -0.232 | 0.158 | -0.415 | -0.118 | 0.388 | 0.14 | -0.032 | 0.331 | -0.167 | 0.401
6 | SMARCA5 (UniProt O60264) | -0.084 | -0.235 | -0.193 | 0.082 | 0.038 | -0.145 | 0.035 | 0.065 | 0.116 | 0.01 | 0.047 | 0.047 | 0.043 | 0.059 | -0.064 | -0.049 | 0.073 | -0.144 | -0.017 | 0.004
7 | TAX1BP1 (UniProt Q86VP1) | 0.016 | -0.057 | -0.028 | -0.01 | -0.016 | -0.038 | -0.003 | -0.06 | 0.025 | 0.054 | -0.03 | -0.043 | -0.009 | 0.069 | 0.007 | -0.052 | 0.001 | 0.033 | -0.012 | 0.044
8 | SP3 (UniProt Q02447) | 0.048 | -0.122 | 0.033 | -0.205 | -0.032 | 0.042 | -0.004 | -0.05 | -0.053 | 0.04 | -0.001 | -0.008 | -0.024 | 0.052 | -0.084 | 0.037 | -0.038 | -0.04 | 0.016 | 0.041
9 | TAOK3 (UniProt Q9H2K8) | -0.002 | -0.089 | -0.062 | 0.042 | -0.031 | -0.109 | -0.013 | 0.019 | 0.052 | -0.044 | 0.047 | 0.014 | 0.002 | -0.003 | -0.038 | -0.049 | 0.001 | -0.011 | 0.061 | -0.001
10 | SNUPN (UniProt O95149) | 0.052 | -0.069 | -0.061 | -0.036 | -0.019 | -0.056 | -0.027 | -0.04 | 0.021 | 0.028 | 0.001 | -0.09 | -0.007 | 0.05 | -0.013 | -0.05 | 0.014 | 0.005 | 0.019 | -0.021
11 | SUMO1 (UniProt P63165) | -0.112 | 0.011 | 0.12 | -0.073 | 0.022 | -0.067 | 0.056 | -0.09 | -0.029 | 0.028 | -0.363 | 0.102 | -0.183 | -0.099 | -0.052 | -0.507 (active) | 0.004 | 0.055 | 0.549 (active) | 0.006
12 | SUN2 (UniProt Q9UH99) | -0.029 | -0.09 | 0.015 | 0.053 | -0.068 | -0.05 | 0.03 | -0.066 | 0.067 | 0.023 | 0.028 | 0.013 | 0.017 | 0.077 | -0.044 | -0.194 | -0.078 | -0.007 | 0.066 | 0.071
13 | SURF1 (UniProt Q15526) | 0.034 | -0.084 | -0.078 | -0.03 | 0.026 | -0.012 | -0.083 | -0.092 | 0.017 | -0.105 | 0.053 | -0.032 | -0.008 | 0.025 | -0.098 | -0.004 | -0.055 | 0.083 | 0.058 | 0.051
14 | STK25 (UniProt O00506) | -0.045 | 0.088 | 0.028 | -0.007 | -0.078 | -0.041 | 0.011 | -0.012 | 0.039 | 0.051 | -0.06 | -0.006 | -0.039 | 0.006 | -0.055 | 0.076 | -0.061 | 0.038 | -0.047 | 0.053
15 | SLC7A6OS (UniProt Q96CW6) | 0.14 | 0.008 | 0.024 | -0.001 | 0.031 | -0.144 | -0.05 | -0.078 | -0.004 | 0.06 | -0.085 | 0.006 | 0.046 | -0.034 | -0.073 | -0.072 | 0.007 | -0.037 | 0.038 | 0.019
16 | SUGP1 (UniProt Q8IWZ8) | 0.012 | -0.049 | -0.129 | 0.052 | -0.043 | -0.124 | -0.016 | -0.074 | -0.003 | -0.02 | 0.027 | -0.01 | 0 | 0.026 | -0.038 | -0.007 | 0.055 | -0.02 | -0.046 | 0.032
